Calls of active or inactive are those of the source. How the source made its calls: active means hit-call score of the fitted dose curve at least 0.9, where 1 is the maximum; inactive means score below 0.9.
Experiments:
[1] = ATG_Ets_CIS: Attagene CIS-FACTORIAL HepG2 Assay for human Erythroblast Transformation Specific (ETS) (AID 2282941); settings: HepG2 ETS cis-reporter transcription, actives raise or lower the signal
How it was run: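 Bidirectional fit versus DMSO of reporter mRNA signal, detected by RT-PCR and capillary electrophoresis in HepG2 cells transiently transfected with cis-element reporters and dosed 24 h.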

[2] = biological target: Hepatocyte nuclear factor 3-beta (Homo sapiens) (UniProt Q9Y261); experiment: ATG_FoxA2_CIS: Attagene CIS-FACTORIAL HepG2 Assay for human Forkhead box A2 (FOXA2) (AID 2282942); settings: HepG2 cis-reporter transcription factor activity, 24 h; actives raise or lower the signal
How it was run: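 Transient MRTU transfection of HepG2 liver cells; 24 h treatment; total RNA → oligo(dT) RT → PCR → FAM primer extension → HpaI cut → CE. Bidirectional fit vs DMSO.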

[3] = ATG_FoxO_CIS: Attagene CIS-FACTORIAL HepG2 Assay for human Forkhead box O (FoxO) (AID 2282943); settings: HepG2 Attagene cis-reporter, FoxO element, mRNA; actives raise or lower the signal
How it was run: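 Read-out: fluorescence of 6-FAM-labelled reporter cDNA fragments resolved by capillary electrophoresis. Transiently transfected HepG2 cells were dosed for 24 h; activity fitted in both directions relative to DMSO controls.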

[4] = ATG_GATA_CIS: Attagene CIS-FACTORIAL HepG2 Assay for human GATA Binding Protein (AID 2282944); settings: HepG2 GATA cis-element reporter, Attagene multiplex mRNA; actives raise or lower the signal
How it was run: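 Transfected cis-reporter HepG2 cells were treated with chemicals for 24 hours. Total RNA was then converted to cDNA, amplified with reporter-specific primers and analysed by fluorescent capillary electrophoresis, using DMSO-treated wells as baseline.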

[5] = ATG_GRE_CIS: Attagene CIS-FACTORIAL HepG2 Assay for human Glucocorticoid Response Elements (GRE) (AID 2282947); settings: HepG2 GRE cis-reporter, Attagene multiplex mRNA; actives raise or lower the signal
How it was run: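 Read-out: fluorescent reporter-transcript fragments separated by capillary electrophoresis after RT-PCR. Transiently transfected HepG2 cells carrying cis-element-driven reporter units were dosed for 24 h; gain or loss of signal fitted against DMSO control.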

[6] = ATG_ISRE_CIS: Attagene CIS-FACTORIAL HepG2 Assay for human Interferon Regulatory Factor 1 (IRF1) binding to an Interferon-Stimulated Response Element (ISRE) (AID 2282948); settings: HepG2 ISRE cis-reporter (Attagene), mRNA transcription readout; actives raise or lower the signal
How it was run: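 Uses HepG2 liver cells transfected with cis-regulated reporters and measures mRNA 24 h post-dosing through RT-PCR, primer-extension labelling and capillary electrophoresis, with DMSO as negative control.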

[7] = ATG_M_32_CIS: Attagene CIS-FACTORIAL HepG2 Assay for M32 Transcription Factor (Internal Marker) (AID 2282949); settings: HepG2 Attagene cis-factorial M32 reporter, mRNA; actives raise or lower the signal;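 further: background control marker of the multiplexed CIS panel rather than a real target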
How it was run: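 Using DMSO as baseline, bidirectional curve fits were applied to reporter mRNA signals. These came from transiently transfected HepG2 cells exposed for 24 h, with RNA analysed by RT-PCR, FAM primer extension, HpaI digestion and CE.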

[8] = ATG_M_06_CIS: Attagene CIS-FACTORIAL HepG2 Assay for M06 Transcription Factor (Internal Marker) (AID 2282950); settings: HepG2 Attagene CIS-FACTORIAL M06 internal marker reporter; actives raise or lower the signal
How it was run: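 Cells (HepG2, transiently carrying cis-driven reporter units) receive chemical for 24 h before RNA isolation. Reporter cDNA is PCR-amplified, FAM-labelled by primer extension, HpaI-digested and sized on a capillary analyser.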

[9] = biological target: Bile acid receptor (Homo sapiens) (UniProt Q96RI1); experiment: ATG_IR1_CIS: Attagene CIS-FACTORIAL HepG2 Assay for human Nuclear Receptor Subfamily 1 Group H Member 4 (NR1H4), IR1 submotif (AID 2282946); settings: IR1 reporter transcription, actives raise or lower the signal
How it was run: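 Fluorescence of capillary-separated, HpaI-digested RT-PCR reporter products gave IR1-element mRNA induction in HepG2 cells 24 h after dosing. Endogenous transcription factors drove the cis-regulated reporters; activity was fitted bidirectionally against DMSO.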

[10] = ATG_GLI_CIS: Attagene CIS-FACTORIAL HepG2 Assay for human Zinc Finger Protein GLI1 (AID 2282945); settings: HepG2, Attagene cis-factorial reporter mRNA, GLI element; actives raise or lower the signal
How it was run: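 Transiently transfected HepG2 cells report endogenous transcription factor activity via cis-element-driven reporter units. After 24 h compound exposure, reporter mRNA was measured by RT-PCR with capillary electrophoresis; bidirectional fitting against DMSO baseline.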

Measured: AC50

Sequence of Hepatocyte nuclear factor 3-beta (Homo sapiens) (Q9Y261 whole entry, looked up): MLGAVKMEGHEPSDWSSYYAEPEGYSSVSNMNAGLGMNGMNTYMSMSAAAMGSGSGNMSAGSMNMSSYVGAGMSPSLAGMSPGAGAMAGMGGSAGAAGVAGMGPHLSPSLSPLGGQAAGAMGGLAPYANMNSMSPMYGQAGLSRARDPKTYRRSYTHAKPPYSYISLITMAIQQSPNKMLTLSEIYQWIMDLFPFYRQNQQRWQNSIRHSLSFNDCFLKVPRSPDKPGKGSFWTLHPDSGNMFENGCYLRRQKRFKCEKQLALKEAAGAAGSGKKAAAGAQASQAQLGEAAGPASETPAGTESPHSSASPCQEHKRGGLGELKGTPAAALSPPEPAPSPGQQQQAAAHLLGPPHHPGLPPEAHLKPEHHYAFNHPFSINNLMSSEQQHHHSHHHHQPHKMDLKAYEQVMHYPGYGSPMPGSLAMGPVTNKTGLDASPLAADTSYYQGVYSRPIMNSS
Sequence of Bile acid receptor (Homo sapiens) (Q96RI1 whole entry, looked up): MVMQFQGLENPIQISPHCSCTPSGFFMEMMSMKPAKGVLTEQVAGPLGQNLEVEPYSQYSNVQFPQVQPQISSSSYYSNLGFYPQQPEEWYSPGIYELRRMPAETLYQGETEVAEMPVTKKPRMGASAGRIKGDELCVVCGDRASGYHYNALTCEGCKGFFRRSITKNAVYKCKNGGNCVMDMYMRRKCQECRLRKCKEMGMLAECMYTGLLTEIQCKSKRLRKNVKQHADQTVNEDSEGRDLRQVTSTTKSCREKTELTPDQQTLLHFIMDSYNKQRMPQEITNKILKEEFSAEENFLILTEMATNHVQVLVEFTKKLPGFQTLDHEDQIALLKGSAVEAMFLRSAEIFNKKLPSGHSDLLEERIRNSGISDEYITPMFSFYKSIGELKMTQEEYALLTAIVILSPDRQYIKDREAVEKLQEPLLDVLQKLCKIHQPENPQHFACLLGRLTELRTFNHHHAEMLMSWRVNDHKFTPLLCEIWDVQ

Nc1nc(=S)[nH][nH]1
inactive: [1] | [2] | [3] | [4] | [5] | [6] | [7] | [8]

Oc1cccc(-c2ccccc2)c1
inactive: [1] | [2] | [3] | [4] | [9] | [5] | [6] | [7] | [8]

O=C(CCl)Nc1ccccc1
inactive: [1] | [2] | [8]
active: [3] 83.2 µM | [4] 161 µM | [9] 54.4 µM | [5] 177 µM | [6] 54.9 µM | [7] 134 µM

C=CCOC(F)(C(F)(F)F)C(F)(F)F
inactive: [1] | [2] | [3] | [4] | [9] | [5] | [6] | [7] | [8]

O=C(CBr)c1ccc(O)cc1
inactive: [1] | [2] | [3] | [4] | [9] | [5] | [6] | [7] | [8]

NC(=O)c1ccc(N)nc1
inactive: [2] | [3] | [4] | [10] | [5] | [7] | [8]
active: [1] 100 µM

O=C(NC(=O)c1c(F)cccc1F)Nc1ccc(Cl)cc1
inactive: [1] | [2] | [3] | [4] | [10] | [6] | [7] | [8]

CCOC(=O)c1ccccc1S(=O)(=O)NC(=O)Nc1nc(Cl)cc(OC)n1
inactive: [1] | [2] | [4] | [10] | [9] | [5] | [7] | [8]

CCOCn1c(-c2ccc(Cl)cc2)c(C#N)c(Br)c1C(F)(F)F
active: [1] 60.1 µM | [5] 38.1 µM | [6] 1.42 µM | [7] 148 µM
inactive: [2] | [3] | [4] | [8]

NNCCO
inactive: [1] | [2] | [4] | [10] | [9] | [7] | [8]
